In the library only some 2.2% were active in any assay of this set; here they are far more common.
H9c2 protect – modulators protecting cardiomyocytes from myocardial damage; H9c2 cardiomyocytes, H2O2 injury protection, ATPLite, 2 h; protection from H2O2 cell death, % at 20 µM; 360,000 tested, 0.63% active;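 active means compounds giving at least 50% protection of heart cells from peroxide-induced death in the single-dose screen, raw or plate-pattern-corrected value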;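 further: 0% = DMSO wells with peroxide and 100% = DMSO wells without peroxide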
beta cell repl – inducers of beta-cell replication in MIN6 cells. MIN6 cells proliferation, ATPlite luminescence, 48 h; cells starved in 0.2% serum; 100% = growth in 10% serum. proliferation, % at 10 µM. 330,000 tested, 0.29% active;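 active means compounds whose signal lies at least 3.5 SD above the mean of all wells on their plate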;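 further: 0% = DMSO-treated cells in low-serum medium and 100% = 10% serum control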
Myeloid diff 2 – compounds promoting myeloid differentiation; ER-HoxA9 myeloid progenitors, lysozyme-GFP differentiation, flow cytometry; calls only at 10 µM; 360,000 tested, 1% active; AID 624256;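 active means normalized GFP-positive differentiation at or above the plate's own cutoff, the solvent-only control mean plus 3 SD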;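 further: cells exposed to compound for four days before flow analysis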
ABCB6 inh MLPCN – blocks the human ABCB6 transporter; AID 602162; 360,000 tested, 0.19% active; K562-ABCB6 porphyrin accumulation, flow cytometry, 1 h; stronger effect = lower value; fluorescence ratio to DMSO, % at 10 µM;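 active means fluorescence ratio to DMSO below 75%, the collection mean minus 3 SD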;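 further: signal is porphyrin accumulated inside mitochondria; 100% equals median channel fluorescence of DMSO control wells; lower ratio means ABCB6 inhibition with less porphyrin fluorescence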
iPSC survival up – increases survival of single human iPS cells | hiPSC single-cell survival, ATPlite luminescence; 100% = ROCK inhibitor wells, 0% = DMSO | AID 602274 | survival enhancement, % at 20 µM | 360,000 tested, 0.044% active; in the data active means survival enhancement above about 18%;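 further: cells exposed to compounds for 16 hours before the ATP read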
Myeloid diff CP1 – compounds promoting myeloid differentiation; shares compounds with Myeloid diff 2; ER-HoxA9 myeloid progenitors, GFP/Mac1 double-positive flow; calls only; 2,300 tested, 2% active; AID 651706;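 active means share of green or green-and-red cells above 9 and 9% in run 1 or 4 and 3% in run 2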
GFP autofluor – counter-screen for myeloid differentiation promoters: compound fluorescence. shares compounds with Myeloid diff 2. ER-HoxA9 myeloid progenitors, no estrogen, GFP autofluorescence flow cytometry; vehicle wells 0%, positive control 100%. fluorescence response, % (test concentration not listed). 2,300 tested, 7.4% active;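 active means over 5% cells positive for green fluorescent reporter, or over 2% positive for both it and APC stain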;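 further: range taken on the double positive population between DMSO and positive control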
Active calls of the source: *; i = inactive; ? = inconclusive; nt = not tested or not shown; + = active, no number.

SMILES	H9c2 protect	beta cell repl	Myeloid diff 2	ABCB6 inh MLPCN	iPSC survival up	Myeloid diff CP1	GFP autofluor
COC(=O)[C@]1(C)N[C@H](CN(C)S(=O)(=O)c2ccc(F)cc2)[C@@H]2C(=O)N(Cc3ccccc3)C(=O)[C@@H]21	1	-3	i	102	2	nt	nt
C/C=C/c1ccc(OCCOCCNCc2ccccc2)c(OC)c1	3	-3	i	103	-1	nt	nt
CC(C)N(C(=O)[C@H]1C[C@H](CC(=O)NCc2cccc(C(F)(F)F)c2)C(=O)N2CCc3c([nH]c4cc(-c5ccco5)ccc34)[C@]12C)C(C)C	-8	nt	?	98	3	i	0
COc1ccc(OCCNC2CCCC2)cc1	-4	1	i	107	3	nt	nt
COc1ccc(NC(=O)CSc2nccn2Cc2ccc(F)cc2)c(OC)c1	-6	8	i	94	0	nt	nt
Cn1c(SCC(=O)Nc2ccc3c(c2)OCCO3)nnc1-c1cccnc1	7	0	i	100	0	nt	nt
COc1cc(OC)cc(C(=O)NNC(=O)c2ccccn2)c1	51*	-2	+	101	1	i	0
CCC(C)(C)NC(=O)C(c1cccn1C)N(Cc1ccccc1)C(=O)Cn1nnc2ccccc21 (configuration not stated)	4	nt	i	107	-2	nt	nt
COc1ccc(NC(=O)C2CCCN(S(=O)(=O)c3cccs3)C2)cc1OC (configuration not stated)	-1	-3	+	98	0	i	0
COc1ccc(C2N(c3ccc(C)cc3)CCN2c2ccc(C)cc2)cc1O	-10	-2	i	96	-1	i	0
COc1cccc(C(O)c2nc(-c3ccccc3C)cs2)c1 (configuration not stated)	-6	nt	+	101	0	i	0
N/C(=N\OC(=O)C12CC3CC(CC(C3)C1)C2)c1ccccn1	-18	-2	i	105	-2	nt	nt
CCOC(=O)c1c(C)c(C(=O)Nc2cc(OC)ccc2OC)c(C)n1CC	6	nt	+	105	-2	i	1
CC(=O)N1CC=C2C(C#N)=C(N)C(C#N)(C#N)C(CCc3ccccc3)C2C1 (configuration not stated)	20	-2	+	104	3	i	0
Cc1cccc(-n2c(C)cc(C=C3C(=O)c4ccccc4C3=O)c2C)c1	-7	-3	i	96	-1	i	0
CCC(C)(C)NC(=O)C(c1ccc(C)o1)N(C(=O)c1csnn1)c1cccc(F)c1 (configuration not stated)	2	0	i	100	3	i	0
CCN1CCN(c2ccc(S(=O)(=O)N3CCCCC3)cc2NC(=O)c2ccccc2)CC1	5	2	i	96	0	nt	nt
CN1CCN(C(=O)/C=C/c2cn(-c3ccccc3)nc2-c2ccc3c(c2)OCCO3)CC1	33	-6	i	100	-1	nt	nt
Cn1ccc(C(=O)OCC(=O)c2ccccc2)n1	6	-1	+	100	5	i	0
COCCNc1nc(NCCOc2ccccc2Cl)c2sc(-c3ccccc3)cc2n1	-12	nt	i	98	-2	nt	nt
O=C1C(O)=C(O)C(=O)c2ccccc21	-7	-4	i	108	3	i	0
O=C(NCC1CCCCC1)C12CN(Cc3ccccc3)CC1C(c1cccc([N+](=O)[O-])c1)=NO2 (configuration not stated)	0	-7	+	94	-2	i	0
CC1(C)CN(c2ccc(Br)cc2)C(=O)[C@H]1CC(=O)Nc1ccccc1	-13	nt	i	99	6	nt	nt
Cc1ccc(C)c(NC(=O)CCc2nnc3ccc(N4CCCC4)nn23)c1	5	7	i	98	1	nt	nt
CC(C)CNC(=O)NC(=O)COc1ncnc2sccc12	-1	-2	+	97	-1	i	0
Cc1ccc(C(=O)Nc2ccc(C(=O)N/N=C/c3ccc(C)o3)cc2)cc1	-3	-2	+	97	-1	i	1
COc1ccc(CSc2nc(CSC)cc(N3CCOCC3)n2)cc1	-1	-1	+	101	-2	i	0

Screening results (PubChem)
